± gives the standard deviation of the averaged measurements.
Biological target: IKZF1 (dCK*-IKZF1 fusion in HEK293FT) (UniProt Q13422)
Assay: inhibition of IKZF1 HTRF signal (DMSO = 0%, pomalidomide 10 uM = 100%); higher = lower IKZF1 protein level
Settings: compound concentration: 5 uM, overnight (~20 h)
In short: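 After overnight treatment at 37 °C with 5 μM compound in single wells, HEK293FT cells (2000/well, 384-well) stably expressing an IKZF1 fusion were lysed for 30 min at room temperature. A commercial HTRF total-IKZF1 antibody kit was incubated with the lysate overnight, and the time-resolved FRET ratio at 665/620 nm was corrected for background. Data are given as percent inhibition of IKZF1 signal relative, on each plate, to vehicle and a reference degrader, set at 0% and 100% respectively.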

Sequence of IKZF1 (dCK*-IKZF1 fusion in HEK293FT) (Q13422 whole entry, looked up, the tested form may be a part): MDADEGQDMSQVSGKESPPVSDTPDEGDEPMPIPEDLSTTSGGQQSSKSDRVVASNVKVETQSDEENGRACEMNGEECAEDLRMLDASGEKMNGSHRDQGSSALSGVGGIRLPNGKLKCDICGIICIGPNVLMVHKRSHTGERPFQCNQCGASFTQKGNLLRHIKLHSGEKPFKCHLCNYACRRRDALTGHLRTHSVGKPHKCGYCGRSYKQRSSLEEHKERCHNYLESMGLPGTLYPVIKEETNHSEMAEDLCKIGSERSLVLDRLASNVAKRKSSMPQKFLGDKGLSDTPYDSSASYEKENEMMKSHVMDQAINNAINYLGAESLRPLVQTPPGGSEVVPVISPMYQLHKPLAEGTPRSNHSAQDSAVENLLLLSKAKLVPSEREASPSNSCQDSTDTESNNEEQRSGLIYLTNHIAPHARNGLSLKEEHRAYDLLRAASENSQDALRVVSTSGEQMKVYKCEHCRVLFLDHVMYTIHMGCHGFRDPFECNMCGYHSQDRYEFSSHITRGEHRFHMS

Row | Structure (SMILES) | inhibition of IKZF1 HTRF signal [%]
1 | O=C(Nc1ccc(Br)cc1)c1cc(Br)cc(Br)c1O [tribomsalan] | 13.9
2 | C[C@H]1O[C@@H](O[C@H]2[C@@H](O)C[C@H](O[C@H]3[C@@H](O)C[C@H](O[C@H]4CC[C@@]5(C)[C@H](CC[C@@H]6[C@@H]5C[C@@H](O)[C@]5(C)C(c7coc(O)c7)CC[C@]65O)C4)O[C@@H]3C)O[C@@H]2C)C[C@H](O)[C@@H]1O (some centres not stated) [Digoxin] | 84.1
3 | COc1cc2cc(c1Cl)N(C)C(=O)C[C@H](OC(=O)C(C)C)[C@]1(C)O[C@H]1[C@H](C)[C@@H]1C[C@@](O)(NC(=O)O1)[C@H](OC)/C=C/C=C(\C)C2 [Ansamitocin P-3] | -18.7
4 | O=c1[nH]c2ccccc2n1CCCN1CCC(n2c(=O)[nH]c3cc(Cl)ccc32)CC1 | 4.83
5 | C[C@]12CCC3C(CC[C@]4(O)C[C@@H](O)CC[C@]34C=O)[C@@]1(O)CCC2C1=CC(=O)OC1 (some centres not stated) [Strophantidin] | 74.7
6 | O=C1/C(=C/c2ccccc2)C[C@@]2(O)C3Cc4ccc(O)c5c4[C@@]2(CCN3CC2CC2)[C@H]1O5 | 27.9
7 | Oc1cc(Cl)ccc1Oc1ccc(Cl)cc1Cl | -23.1
8 | CO[C@H]1[C@H](O)[C@H](O[C@H]2CC[C@@]3(C=O)[C@H](CC[C@@H]4[C@@H]3CC[C@]3(C)[C@@H](C5=CC(=O)OC5)CC[C@]43O)C2)O[C@@H](C)[C@@H]1O [Peruvoside] | 94.1
9 | O=[N+]([O-])c1ccc(Cl)c([N+](=O)[O-])c1 [2,4-dinitrochlorobenzene] | 7.2
10 | CCO[C@H]1O[C@@H]2O[C@@]3(C)CC[C@H]4[C@H](C)CC[C@@H]([C@H]1C)[C@@]24OO3 [Artemotil] | 21.4
11 | Clc1ccc(C(OCCN2CCCCC2)c2ccccc2)cc1 (configuration not stated) | -26.4
12 | COc1cc2c(c(OC)c1OC)-c1ccc(OC)c(=O)cc1[C@@H](NC(C)=O)CC2 | -16.1
13 | C(=C\c1ccccc1)/CN1CCN(CCOC(c2ccccc2)c2ccccc2)CC1 | -32.9
14 | N=C(Nc1ccccc1)Nc1ccccc1 [diphenylguanidine] | -55.9
15 | c1ccc2c(c1)Nc1ccccc1S2 | -13.2
16 | c1ccc2c(c1)sc1ccccc12 | -33.1
17 | CCOc1ccccc1-n1c(C(C)N2CCN(C(=O)COc3ccc(Cl)cc3)CC2)nc2ccccc2c1=O (configuration not stated) [Erastin] | -51.3
18 | C[C@]12CC[C@H](O)C[C@H]1CC[C@@H]1[C@@H]2C[C@@H](O)[C@]2(C)[C@@H](C3=CC(=O)OC3)CC[C@]12O [Digoxigenin] | 22.7
19 | O=[N+]([O-])/C=C/c1ccc2c(c1)OCO2 | -44.2

Row | Structure (SMILES) | inhibition of IKZF1 HTRF signal [%]
20 | CCC(C)[C@H]1O[C@]2(C=C[C@@H]1C)C[C@@H]1C[C@@H](C/C=C(\C)[C@@H](OC3C[C@H](OC)C(O[C@H]4C[C@H](OC)[C@@H](O)[C@H](C)O4)[C@H](C)O3)[C@@H](C)/C=C/C=C3\CO[C@@H]4[C@H](O)C(C)=C[C@@H](C(=O)O1)[C@]34O)O2 (some centres not stated) [ABAMECTIN (avermectin B1a shown)] | -61.7
21 | CC[C@@]1(C2O[C@@H](C3O[C@@](O)(CO)[C@H](C)C[C@@H]3C)C[C@@H]2C)CC[C@H]([C@]2(C)CC[C@]3(C[C@H](O)[C@@H](C)[C@@H]([C@@H](C)[C@@H](OC)[C@H](C)C(=O)O)O3)O2)O1 (some centres not stated) | 9.03
22 | CC[C@@H](C(N)=O)N1CCCC1=O | 17.7
23 | Clc1ccc(N2CCN(Cc3c[nH]c4ncccc34)CC2)cc1 | -41.5
24 | c1ccc2c(c1)Sc1ccccc1N2CC1CN2CCC1CC2 (configuration not stated) [levomequitazine] | 10.6
25 | CCCCCCC[n+]1ccc(-c2cc[n+](CCCCCCC)cc2)cc1 | -27.9
26 | CC(C)[C@]12O[C@H]1[C@@H]1O[C@]13[C@]1(O[C@H]1C[C@H]1C4=C(CC[C@@]13C)C(=O)OC4)[C@@H]2O [Triptolide] | 29.6
27 | CO[C@@]12C(=COC(N)=O)c3c(O)c(N)c(C)c(O)c3N1C[C@@H]1N[C@@H]12 [Mitomycin C] | 15.8
28 | COc1ccc2c(c1)/C(=C/c1cnc[nH]1)C(=O)N2 | -35.9
29 | O=c1n(Cl)c(=O)n(Cl)c(=O)n1Cl | -9.26
30 | Fc1ccc(C(OCCN2CCN(C/C=C/c3ccccc3)CC2)c2ccc(F)cc2)cc1 | -25.2
31 | COc1cc2c(c(OC)c1OC)-c1ccc(OC)c(=O)cc1[C@@H](NC(C)=O)CC2 [Colchicine] | 17.9 ± 34
32 | C[C@@]1(CO)[C@H](O)CC[C@@]2(C)[C@H]1CC[C@H]1C[C@@H]3C[C@@]12CC[C@]3(O)CO [Aphidicolin] | -14.2
33 | CC[C@@H](C(=O)O)C1CC[C@H](C)C([C@@H](C)[C@H](O)[C@H](C)C(=O)[C@H](CC)C2O[C@]3(C=C[C@@H](O)[C@]4(CC[C@@](C)(C5CC[C@](O)(CC)[C@H](C)O5)O4)O3)[C@H](C)C[C@@H]2C)O1 (some centres not stated) [Salinomycin (Procoxacin)] | -5.47
34 | O=c1[nH]c2ccccc2n1C1CCN(CCCC(c2ccc(F)cc2)c2ccc(F)cc2)CC1 | -18.9
35 | ClC(C=C3)=C(Cl)C=[C@@]3[C@H]2C1=CC=CC=C1[C@H](NC)C2 [indatraline] | 28.4
36 | N#Cc1cn([C@@H]2O[C@H](CO)[C@@H](O)[C@H]2O)c2ncnc(N)c12 [toyocamycin] | 44.4
37 | N#Cc1nn(-c2c(Cl)cc(C(F)(F)F)cc2Cl)c(N)c1S(=O)C(F)(F)F (configuration not stated) | -50.9
